LASV entry inh – inhibitors of Lassa virus binding or cell entry; Lassa virus pseudotype entry inhibition, cell reporter; Potency, µM (doses to about 37.9 µM), for inactives: at the top dose activity change, negative = inhibition, hits mostly inhibitors; 300,000 compounds, 1.2% hits; AID 540256; calls by dose curve; tested in HEK293 cells; note: potency is the fitted concentration of half-maximal effect; % is set by controls: 0 for no effect and ±100 for the full control effect; nearly all actives have a fitted effect of over 50% in size
MARV entry inh – blocks Marburg virus binding to or entry into cells | Marburg virus pseudotyped entry inhibition, cell reporter | Potency, µM (top dose mostly 37.8 µM), for inactives: top-dose activity change, negative = inhibition, actives largely listed as inhibitors | 300,000 compounds, 1.8% hits | AID 540276; calls by dose curve; tested in HEK293 cells; note: potency is the fitted concentration of half-maximal effect; % is set by controls: 0 for no effect and ±100 for the full control effect
Pf growth 96h – inhibits malaria parasite growth, 96 h. P. falciparum luciferase reporter growth, 96 h. Potency, µM (doses to about 28.7 µM), for inactives: at the top dose activity change, negative = inhibition, actives largely listed as inhibitors. 320,000 compounds, 6.9% hits. AID 504834; note: potency is the fitted concentration of half-maximal effect; % is set by controls: 0 for no effect and ±100 for the full control effect
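Parasite growth measured via integrated firefly luciferase reporter in P. falciparum. Infected erythrocytes at 2% hematocrit, 0.05% parasitemia final were treated 96 hours at 37 C under 5% CO2, and luminescence was read.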
Cycloheximide cs – counter-screen hit for Shiga toxin inhibitors, cycloheximide; cell reporter, cycloheximide protein synthesis inhibition counterscreen; max response, %; 300,000 compounds, 12% hits; AID 2314; in the data active = max response mostly above about 13%, no sharp cut-off; inactive = mostly below about 14%; note: read at 38.3 µM for the half of the compounds with a filed dose; 0% is about no effect
Pf growth 48h – inhibits P. falciparum growth in the first generation, 48 h. P. falciparum luciferase growth in erythrocytes, 48 h. Potency, µM (highest dose often 28.7 µM), for inactives: at the highest dose activity change, negative = inhibition, actives largely listed as inhibitors. 310,000 compounds, 5.9% hits; note: potency is the fitted concentration of half-maximal effect; % is set by controls: 0 for no effect and ±100 for the full control effect
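Luciferase-expressing P. falciparum in infected erythrocytes (2% hematocrit, 0.1% parasitemia final) in RPMI 1640/0.5% Albumax were exposed to compound for 48 hours at 37 C, 5% CO2; growth read as luminescence.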
Shiga toxin inh – inhibitors of Shiga toxin in Vero cells | inhibition, % at 38.7 µM | Vero cells, Shiga toxin protein synthesis inhibition reporter | AID 2315 | 290,000 compounds, 9.2% hits; in the data active = inhibition mostly above about 28%, no sharp cut-off; inactive = mostly below about 43%; note: 0% is about no effect
* = called active by the depositor; i = inactive; ? = inconclusive; nt = no result given; ! = a repeat was not active; [ ] = remark or other dose. Hits are enriched below; roughly 19% of the tested compounds scored in any of these assays. Unless noted, calls come from the whole dose curve; as a rule, active = well fitted inhibition curve with a large enough effect; inconclusive = small, poorly fitted or top-dose-only effect, or another doubt; inactive = no such curve, though single readings can be large or run the other way.

SMILES	LASV entry inh	MARV entry inh	Pf growth 96h	Cycloheximide cs	Pf growth 48h	Shiga toxin inh
CCc1cc2c(=O)c(-c3ccc4c(c3)OCCO4)c(C)oc2cc1OS(C)(=O)=O	?	?	4.1µM*	0	?	7
COc1ccc(S(=O)(=O)N2CCN(c3ccc(Cl)c(Cl)c3)CC2)c2ccccc12	1%[46.1 µM]	?	nt	nt	nt	nt
Cc1nn(Cc2ccccc2)c(C)c1NC(=O)CSc1nc2c(c(C(F)(F)F)n1)CCc1ccccc1-2	?	?	8.3µM*	-2	5.2µM*	-2
CCNc1cc(N2CCN(S(=O)(=O)c3ccc4c(c3)CCCC4)CC2)ccc1[N+](=O)[O-]	-2%	-17%	34%	-3	?	-20
FC(F)Oc1ccc(NC(=S)NCCc2ccccn2)cc1	15%	?	-20%	29*	-10%	45
CCOC(=O)c1sc(N)nc1C(C)(C)C	-8%	-15%	4%	-2	-4%	-13
COCCN(CCOC)c1nc(-c2ccc(C)cc2)nc2ccccc12	nt	nt	?	13*	0%	73*
COc1ccc(/C=C/C(=O)Oc2ccc(/C=N/NC(=O)COc3c(C)cccc3C)cc2)cc1	nt	nt	?	3	?	-8
CC(=O)N1CCN(c2ccc(NCc3ccc(C)s3)cc2)CC1	nt	nt	?	9	nt	-6
Cc1nc2ncccn2c1-c1csc(Nc2ccc(O)cc2)n1	?	?	51%	12	?	33
N#CCCN(Cc1cccnc1)C(=O)Nc1ccccc1	23%	-4%	nt	-2	-3%	-6
Cc1ccc(-c2cc(C(=O)N/N=C/c3ccccc3)n[nH]2)o1	-20%[46.1 µM]	-2%[46.1 µM]	?	25*	-4%	82*
CN(C(=O)Cn1c(=O)n(CCCS(=O)(=O)C2CCCCC2)c(=O)c2ccccc21)c1ccccc1	-7%[46.1 µM]	1%[46.1 µM]	nt	nt	nt	nt
Fc1cccc(NCCc2c[nH]c3ccccc23)n1	nt	nt	35%	37*	21%	40
CCOC(=O)c1c[nH]c2c(C(F)(F)F)cccc2c1=O	1%	?	?	-3	7%	-1
COC(C)(C)CCCC(C)C/C=C/C(C)=C/C(=O)OC(C)C (stereo not given)	nt	1%	15µM*!	nt	?	nt
O=C1c2ccc([N+](=O)[O-])cc2NC(c2ccco2)N1/N=C/c1ccco1 (stereo not given)	6%[46.1 µM]	13%[46.1 µM]	?	15*	33%	31*
Cc1c(O)nc2sc3ccccc3n2c1=O	nt	nt	29%	-2	15%	6
Cc1cc(C)n(Cc2cc(C(=O)O)c3ccccc3n2)n1	-10%[46.1 µM]	12%[46.1 µM]	2%	-4	25%	-12
CC(=O)Cn1ncc(N2CCOCC2)c(Cl)c1=O	nt	nt	52%	7	39%	-4
COc1ccc2[nH]c(O)c(N=O)c2c1	-4%	15%	?	1	-16%	-8
CCC(C)NC(=O)Nc1ccc(Br)cc1 (stereo not given)	3%[46.1 µM]	?	?	32*	14%[5.75 µM]	79*
O=C(CC1(O)C(=O)N(Cc2ccccc2)c2ccc(Br)cc21)c1ccccc1 (stereo not given)	-25%[46.1 µM]	-28%[46.1 µM]	nt	nt	nt	nt
COc1ccc(NC(=O)c2ocnc2C)cc1OC	?	-9%	40%	12	35%	11
CC(Oc1ccc(F)cc1)C(=O)Nc1ccccc1N1CCCCC1 (stereo not given)	-27%	?	12µM*	-3	?	10
SMILES	LASV entry inh	MARV entry inh	Pf growth 96h	Cycloheximide cs	Pf growth 48h	Shiga toxin inh
CCC(C)[C@H]1CN=C(N)N1CCc1cc(C(F)(F)F)cc(C(F)(F)F)c1 (stereo not given in full)	nt	nt	2.1µM*	-9	4.7µM*	-1
O=C(NCC1CCCO1)c1ccc2c3n(nc2c1)-c1ccccc1CO3 (stereo not given)	nt	nt	3%	52*	199%	54*
Cn1c(/N=C/c2ccccc2[N+](=O)[O-])nc2ccccc21	nt	nt	41%	-3	5%	-6
CCOc1c2ccc(C(=O)NCCc3ccc(C)cc3)cc2nn1CC	nt	nt	42%	1	-14%	23
CCC(=O)OCC(=O)N=c1sccn1Cc1ccccc1Cl	5%	25%	?	-4	?	-20
CCN(CC)S(=O)(=O)c1cccc(C(=O)N/N=C/c2ccccn2)c1	6%	0%[46.1 µM]	-4%	33*	?	8
O=C(Nc1ccc(N2CCOCC2)cc1)c1ccc(Cl)nc1	13%	2%	nt	-1	3%	-13
COc1ccc(NC(=O)C=C(C)C)cc1Cl	-23%	-2%	?	29*	121%	102*
COc1ccccc1CNCC(O)(c1ccc(F)cc1)c1ccc(F)cc1	nt	nt	4.7µM*	-1	3.7µM*	-4
O=[N+]([O-])c1cccc(/C=N/N2CCN(c3ccccn3)CC2)c1	13%	-21%	-27%	15*	33%	1
COc1ccccc1-c1cc(C(=O)NCc2ccc(F)cc2)no1	23%[14.3 µM]	7%	-22%	1	-2%	35
CSc1ccccc1C(=O)C1CCCN(Cc2ccncc2)C1 (stereo not given)	nt	nt	1.2µM*	-2	?	-16
COc1cc(NC(=S)NCCC(c2ccccc2)c2ccccc2)cc(OC)c1	?	?	?	-2	13µM*	-13
CCNC(=S)N/N=C/c1cccs1	9%	-11%	4.7µM*	1	nt	-5
COc1ccc(NC(=O)C2(N(C(=O)Cn3nnnc3N)c3ccc(OC)cc3)CCCCC2)cc1	nt	nt	1%	1	1%	2
COc1ccc(/C=N/NC(=O)c2ccncc2)cc1CN1CCOCC1	-22%	-22%[14.2 µM]	23%	-1	4%	3
CCCC(=O)NC(c1ccccc1OC)c1ccc2cccnc2c1O (stereo not given)	?	?	?	1	1.7µM*	-14
Cc1ccc(S(=O)(=O)N2CCCCC2)cc1	nt	nt	18%	12	nt	-1
CCOc1ccc(Br)cc1CNCCSc1nnnn1-c1ccccc1	-6%[46.1 µM]	7%[46.1 µM]	nt	nt	nt	nt
Cc1ccccc1NC(=O)C1CCN(S(=O)(=O)c2c(C)noc2/C=C/c2ccco2)CC1	-4%[46.1 µM]	-7%[46.1 µM]	nt	nt	nt	nt
COc1ccc(-c2csc(NC(=O)C3CSC4(C)CCC(=O)N34)n2)cc1 (stereo not given)	nt	nt	20%	nt	1%	nt
